Rows were chosen to be rich in hits. Some 28% of all compounds tested hit in one or more screens of this group.
CYP2C9 activ: human CYP2C9 activators, primary screen, biochemical, luminescence; recombinant CYP2C9, luciferin-H conversion; stronger effect = higher value; factor 1 = untreated enzyme, 0 = blocked; activation factor at 5 µM; 96,000 compounds, 1.4% hits;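 active = activation factor of 2 or more for CYP2C9 at a 5 µM dose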;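 also: 0 = sulfaphenazole-blocked wells and 1 = vehicle-only wells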
CYP2C9 inh: blockers of cytochrome P450 2C9 activity – biochemical, luminescence, ADME assay, primary screen; CYP2C9 Supersomes, luciferin-H conversion; inhibition, % at 5 µM; 96,000 compounds, 20% hits; AID 777, 2007;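 active = blocking of liver enzyme CYP2C9 beyond about 50% at 5 µM, limit read from the data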
CYP2C19 act: human CYP2C19 activators, primary screen, biochemical, luminescence; Cytochrome P450 2C19 (Homo sapiens), P33261; recombinant CYP2C19, luciferin-H EGE luminescence; stronger effect = higher value; 0 = fully inhibited enzyme, 1 = untreated enzyme; activation factor at 5 µM; 96,000 tested, under 10 active; AID 1025, 2008;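 active = activation factor of at least 2 at 5 µM in the primary screen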;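 also: 0 = wells with 2.5 mM tranylcypromine and 1 = vehicle-only wells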
Target sequence (P33261 whole entry, looked up): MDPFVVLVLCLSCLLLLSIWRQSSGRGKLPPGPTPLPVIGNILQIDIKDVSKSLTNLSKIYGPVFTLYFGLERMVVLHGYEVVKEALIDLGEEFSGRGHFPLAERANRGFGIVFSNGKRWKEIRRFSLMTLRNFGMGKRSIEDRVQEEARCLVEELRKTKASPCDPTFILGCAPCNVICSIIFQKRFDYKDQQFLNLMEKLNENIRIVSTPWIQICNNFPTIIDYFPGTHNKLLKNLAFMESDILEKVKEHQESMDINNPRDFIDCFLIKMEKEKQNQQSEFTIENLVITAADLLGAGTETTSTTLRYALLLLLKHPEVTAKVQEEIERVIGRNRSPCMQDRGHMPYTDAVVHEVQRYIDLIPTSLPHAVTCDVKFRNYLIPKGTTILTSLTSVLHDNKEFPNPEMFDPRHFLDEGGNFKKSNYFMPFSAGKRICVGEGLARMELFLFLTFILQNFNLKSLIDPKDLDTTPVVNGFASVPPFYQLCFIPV
Mac1 fbg enh: enhancers of CD11b/CD18 adhesion to fibrinogen, primary screen, K562 cells, luminescence | Integrin beta-2 (Homo sapiens) + Integrin alpha-M (Homo sapiens), P05107+P11215 | 93,000 compounds, 0.07% hits | ATPlite luminescence | activation, % at 10 µM;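 active = 10 µM primary screen giving 50% or more activity, confirmed by 40% or more on retest at that dose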
CYP2C19 inhib: blockers of cytochrome P450 2C19 activity – biochemical, luminescence, ADME assay, primary screen; P33261; AID 778, 2007; inhibition, % at 5 µM; CYP2C19 Supersomes, luciferin-H EGE luminescence, 30 min; 96,000 compounds, 21% hits;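 active = CYP2C19 inhibition above a set limit at 5 µM in the primary screen, cut at about 50% in these data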;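 also: plate controls were negative control wells for no effect and 2.5 mM tranylcypromine positive control for full effect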
CD11b adhes inh: inhibitors of CD11b/CD18 adhesion to fibrinogen, primary screen, K562 cells, luminescence; Integrin beta-2 (Homo sapiens) + Integrin alpha-M (Homo sapiens), P05107+P11215; ATPlite luminescence; Mn2+ added to activate the integrin; inhibition, % at 10 µM; 93,000 compounds, 0.54% hits; AID 1497, 2009;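 active = primary inhibition of 50% or more at 10 µM, then 40% or more on retest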
Active calls of the source: *; x = no result given.

SMILES | CYP2C9 activ | CYP2C9 inh | CYP2C19 act | Mac1 fbg enh | CYP2C19 inhib | CD11b adhes inh
O=C(Oc1ccc2c(=O)c(Oc3ccc4ccccc4c3)coc2c1)c1ccco1 | 1.5 | -54 | 0.8 | 0 | 24 | 30
O=C1CC(N2CCN(c3ccc(C(=O)c4ccc(F)cc4)cc3)CC2)C(=O)N1 (stereo not drawn) | 0.9 | 7 | 1 | -3 | 3 | -1
Cc1cc(F)ccc1S(=O)(=O)Nc1ccccc1C(=O)Nc1ncn[nH]1 | 0.6 | 40 | 0.1 | -6 | 94* | -15
Cc1ccc(C(=O)Nc2cccnc2)cc1S(=O)(=O)N1CCOCC1 | 0.6 | 36 | 0.5 | -2 | 47 | -14
CN(C)c1cccc(NC(=O)CCc2ccccc2)c1 | 0.7 | 34 | 0 | -2 | 95* | -18
O=C(NCCCn1ccnc1)C(Cc1ccccc1)N1C(=O)c2ccccc2C1=O (stereo not drawn) | 0.4 | 62* | 0.4 | -3 | 64* | 53
Cc1cccc(NC(=S)N/C(=N/S(=O)(=O)c2ccccc2)c2ccccc2)c1 | 0.5 | 46 | 0.9 | 0 | 14 | -30
CC1=C(C(=O)OC(C)C)C(c2ccccc2Cl)CC(=O)N1 (stereo not drawn) | 0.9 | 7 | 0.1 | -4 | 87* | 12
CCN(CC)S(=O)(=O)c1ccc(C(=O)NCc2n[nH]c(=S)n2Cc2ccccc2)cc1 | 0.9 | 14 | 1.1 | -3 | -7 | 10
Cc1cccc(NC(=O)c2ccccc2O)c1C | 0.7 | 34 | 0.8 | -6 | 16 | 47
O=C(CSc1cccc2cccnc12)NCc1ccco1 | 1.5 | -47 | 0.9 | x | 6 | x
CCCCNC(=O)c1onc(CSc2ccc(OC)cc2)c1C(=O)O | 0.2 | 80* | 1.1 | -7 | -12 | 10
CCOC(=O)C1CCN(S(=O)(=O)c2ccc3[nH]c(=O)oc3c2)CC1 | 1 | -2 | 0.4 | -3 | 56* | 9
N#C/C(=C(/O)COC(=O)Cc1c[nH]c2ccccc12)c1nc2ccccc2[nH]1 | 0.2 | 82* | 0.9 | 36 | 10 | -15
O=C1COc2ccc(C(=O)CSc3nnc(Cc4cccs4)n3-c3ccc(Cl)cc3)cc2N1 | 0.7 | 29 | 0.8 | x | 17 | x
O=C(c1ccccc1)N1CCc2ccccc21 | 1.2 | -22 | 0.8 | 3 | 20 | 2
CCOC(=O)C1=C(C)N(C2CCCCC2)C(=O)C1 | 0.6 | 41 | 0.1 | 1 | 94* | -10
COc1ccc(S(=O)(=O)n2nc(-c3ccc(Cl)cc3)cc2N)cc1OC | 0.2 | 80* | 0.2 | -2 | 83* | -16
Cc1ccc(Sc2ncnc3onc(C)c23)cc1 | 0.8 | 23 | 0.3 | 3 | 67* | 7
COc1ccccc1NC(CC(=O)c1ccccc1)C(=O)OCC(=O)c1ccc(F)cc1 (stereo not drawn) | x | x | x | 1 | x | -8
COc1c(F)c(F)c(C(=O)Nc2ccccc2N2CCN(C(=O)C(C)C)CC2)c(F)c1F | 0.2 | 78* | 0.4 | -1 | 61* | 17
CCOC(=O)CSc1nnc(CSc2nc3ccccc3s2)n1C | 1 | 2 | 0.6 | -5 | 44 | 9
CCC(C(=O)NC1CCCC1)N(C(=O)Cn1nnc(-c2cccs2)n1)c1cnc2ccccc2c1 (stereo not drawn) | 1 | -3 | 1 | 2 | 0 | -26
CS(=O)(=O)N1CCCC(C(=O)NCc2ccc(F)cc2)C1 (stereo not drawn) | 1 | 0 | 1 | -1 | 1 | -32
O=C(NCCN1CCN(c2ccccc2)CC1)c1cccc(Br)c1 | 0.6 | 45 | 0.5 | 0 | 53* | -18
SMILES | CYP2C9 activ | CYP2C9 inh | CYP2C19 act | Mac1 fbg enh | CYP2C19 inhib | CD11b adhes inh
Cc1cc(NC(=O)CSc2nnc(C)c(=O)[nH]2)no1 | 0.9 | 6 | 1 | -2 | 2 | -4
CCCCCn1c(N2CCOCC2)nc2c1c(=O)n(CC(N)=O)c(=O)n2C | 1.1 | -8 | 1.1 | 0 | -11 | 3
Fc1ccccc1COc1cccc(/C=N/n2cnnc2)c1 | 0.3 | 68* | 0 | -2 | 99* | -6
Cc1cc(C)n(C(=O)c2ccc(C)c(F)c2F)n1 | x | x | x | -2 | x | -7
CCOC(=O)C1CCN(C(=O)Nc2ccccc2Cl)CC1 | 0.9 | 5 | 0.4 | -3 | 65* | -2
COc1ccc(OCC(=O)NNc2c3ccccc3nc3ccccc23)cc1 | 2.3* | -134 | 1 | -2 | 0 | 7
COC(=O)c1c(NC(=O)CN2CCCC(C)C2)c2c(C)cccc2n1C (stereo not drawn) | 1 | -3 | 0.9 | 1 | 11 | -4
CCn1c(C(=O)NCc2cccnc2)cc2sc(Cl)cc21 | 0.1 | 90* | 0 | 4 | 99* | -10
CCc1ccc(OCC(=O)NC(NC(=S)Nc2ccc(C)cc2C)C(Cl)(Cl)Cl)cc1 (stereo not drawn) | 0.4 | 57* | 0.5 | 50* | 54* | -4
COc1ccc(CNC(=O)CN(Cc2ccc(C)cc2)S(=O)(=O)c2ccc(Cl)cc2)cc1 | 0.7 | 26 | 0.7 | 4 | 32 | 7
CCOC(=O)c1cc(CC)sc1NC(=O)c1cc(OC)c(OC)c(OC)c1 | 0.4 | 62* | 0.9 | 12 | 14 | -17
COc1cccc(C(=O)NC2=NCCS2)c1OC | 1.1 | -6 | 0.7 | -1 | 34 | 0
O=C(c1n[nH]c2c1CCCC2)n1ccnc1 | 0.5 | 52* | 0.8 | -2 | 16 | -21
COc1ccc(S(=O)(=O)N2CCCC(C(=O)N3CCCCCC3)C2)cc1 (stereo not drawn) | 1.3 | -32 | 0.2 | x | 80* | x
O=C(CCS(=O)(=O)c1cccc2nonc12)N1CCN(c2ccc(F)cc2)CC1 | 2* | -103 | 0.5 | -2 | 49 | -4
CN(C(=O)COC(=O)COc1ccccc1F)C1CCS(=O)(=O)C1 (stereo not drawn) | 1.1 | -11 | 1 | 7 | -1 | -2
c1ccc(-c2nnc3sc(-c4cc5ccccc5o4)nn23)cc1 | 1.1 | -8 | 0.8 | 3 | 16 | -31
CC1=C(C(=O)OC(C)C)C(c2ccc(Br)s2)NC(=O)N1C (stereo not drawn) | 0.1 | 88* | 0 | -3 | 99* | -8
O=c1cc(CO)occ1OCc1ccccc1 | 1.1 | -7 | 1.1 | -5 | -11 | 11
COc1cccc(OCCCOc2ccccc2C(C)C)c1 | 0.9 | 6 | 1 | -2 | -3 | -5
CC1=C(C(=O)OCc2ccccc2)C(c2ccoc2)C(C#N)=C(N)O1 (stereo not drawn) | 0.5 | 48 | 0.2 | 2 | 77* | -11

Bioassay records (PubChem)
